# Several values for one entry are separate records, joined by “and”; a condition that tells them apart may be missing. Equal values may be shown once. Inconclusive results are not listed. Entries that show only a call come without a potency. Some structures have more than one record in an assay (separate samples or runs), and their calls can disagree. Activity calls are given as the source filed them. Unless noted, calls come from the whole dose curve.
# What was measured:
# [1] = qHTS assay to identify small molecule antagonists of the sonic hedgehog signaling (Shh) pathway (AID 1259369); note: nearly all actives have a fitted effect of over 45% in size; note: potency is the fitted concentration of half-maximal effect
# Method in brief: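 NIH/3T3-derived Gli1-Luc reporter cells plated 4 h, dosed with compound, then stimulated with conditioned medium for 24 h at 37 C. Firefly luciferase luminescence read after 30 min with detection reagent at room temperature.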
# [2] = biological target: Estrogen receptor beta (Homo sapiens) (UniProt Q92731); assay: qHTS assay to identify small molecule antagonists of the estrogen receptor beta (ER-beta) signaling pathway (AID 1259378; active = well fitted inhibition curve with a large enough effect in the signal ratio in the repeat runs, not every such curve was filed as active; the % refers to the signal ratio; note: potency is the fitted concentration of half-maximal effect)
# Chain of Estrogen receptor beta (Homo sapiens) (Q92731 whole entry, looked up): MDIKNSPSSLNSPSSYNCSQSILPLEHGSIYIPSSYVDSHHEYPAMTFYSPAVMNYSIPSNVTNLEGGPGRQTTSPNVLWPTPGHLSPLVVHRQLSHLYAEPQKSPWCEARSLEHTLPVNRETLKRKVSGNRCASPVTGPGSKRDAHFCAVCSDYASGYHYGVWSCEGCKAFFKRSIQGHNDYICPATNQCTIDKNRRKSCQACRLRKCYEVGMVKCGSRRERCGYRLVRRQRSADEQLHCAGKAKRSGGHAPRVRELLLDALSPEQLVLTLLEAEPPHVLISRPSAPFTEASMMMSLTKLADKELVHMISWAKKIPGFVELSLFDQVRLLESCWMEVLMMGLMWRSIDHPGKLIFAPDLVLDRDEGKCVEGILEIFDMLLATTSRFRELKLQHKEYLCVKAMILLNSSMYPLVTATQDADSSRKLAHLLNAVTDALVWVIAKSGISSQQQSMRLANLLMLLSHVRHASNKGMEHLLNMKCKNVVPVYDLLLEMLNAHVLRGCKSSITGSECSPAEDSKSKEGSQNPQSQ
# Method in brief: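 ER-beta-UAS-bla HEK293T cells in 2% charcoal-stripped FBS medium treated with compound plus 1nM final 17-beta-estradiol for 16 hr at 37C. Beta-lactamase reporter read by FRET substrate fluorescence after 2 hours at room temperature.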
# [3] = qHTS assay to identify small molecule agonists of the androgen receptor (AR) signaling pathway in the presence of an antagonist - cell viability counter screen (AID 1259379; active = well fitted curve in the direction sought with a large enough effect in the repeat runs; an effect the other way counts as inactive or inconclusive; note: nearly all actives have a fitted effect of over 25% in size; note: potency is the fitted concentration of half-maximal effect)
# Method in brief: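 MDA-kb2 cells (MMTV-luciferase, AR/GR), 3,000/well, 5 h attachment, then 3.0 µM nilutamide (final) and compounds at 15 concentrations. Viability by CellTiter-Fluor fluorescence after 16 h at 37 °C, 0% CO2, in the reporter wells.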
# [4] = biological target: Estrogen receptor (Homo sapiens) (UniProt P03372); assay: qHTS assay to identify small molecule agonists of the estrogen receptor alpha (ER-alpha) signaling pathway in the presence of an antagonist (AID 1259383); note: nearly all actives have a fitted effect of over 15% in size; note: potency is the fitted concentration of half-maximal effect; for activation: top concentration of the series differs between compounds
# Chain of Estrogen receptor (Homo sapiens) (P03372 whole entry, looked up): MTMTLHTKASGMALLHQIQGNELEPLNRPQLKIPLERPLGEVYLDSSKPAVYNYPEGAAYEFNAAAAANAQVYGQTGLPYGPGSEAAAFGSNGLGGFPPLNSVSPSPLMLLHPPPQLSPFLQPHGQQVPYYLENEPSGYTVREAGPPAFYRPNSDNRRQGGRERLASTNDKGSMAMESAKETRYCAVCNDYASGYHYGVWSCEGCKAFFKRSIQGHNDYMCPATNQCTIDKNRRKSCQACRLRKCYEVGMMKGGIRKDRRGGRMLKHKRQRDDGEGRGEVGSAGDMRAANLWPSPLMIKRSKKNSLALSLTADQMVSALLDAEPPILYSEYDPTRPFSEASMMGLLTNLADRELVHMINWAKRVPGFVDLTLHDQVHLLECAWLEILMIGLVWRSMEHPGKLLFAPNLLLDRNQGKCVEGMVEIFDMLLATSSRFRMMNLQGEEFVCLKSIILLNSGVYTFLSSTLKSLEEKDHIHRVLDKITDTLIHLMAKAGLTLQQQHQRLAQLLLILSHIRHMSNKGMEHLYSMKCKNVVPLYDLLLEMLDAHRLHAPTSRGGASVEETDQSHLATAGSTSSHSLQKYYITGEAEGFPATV
# Method in brief: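 VM7Luc4E2 cells express endogenous full-length ER-alpha with an ERE-luciferase reporter and were hormone-deprived for 5 days. Compounds at 15 concentrations were added with 10.0nM ICI-182,780 for 22hr at 37C. Luminescence was read with ONE-Glo.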
# [5] = biological target: Progesterone receptor (Homo sapiens) (UniProt P06401); assay: qHTS assay to identify small molecule agonists of the progesterone receptor (PR) signaling pathway (AID 1346784); note: nearly all actives have a fitted effect of over 30% in size; note: potency is the fitted concentration of half-maximal effect
# Chain of Progesterone receptor (Homo sapiens) (P06401 whole entry, looked up): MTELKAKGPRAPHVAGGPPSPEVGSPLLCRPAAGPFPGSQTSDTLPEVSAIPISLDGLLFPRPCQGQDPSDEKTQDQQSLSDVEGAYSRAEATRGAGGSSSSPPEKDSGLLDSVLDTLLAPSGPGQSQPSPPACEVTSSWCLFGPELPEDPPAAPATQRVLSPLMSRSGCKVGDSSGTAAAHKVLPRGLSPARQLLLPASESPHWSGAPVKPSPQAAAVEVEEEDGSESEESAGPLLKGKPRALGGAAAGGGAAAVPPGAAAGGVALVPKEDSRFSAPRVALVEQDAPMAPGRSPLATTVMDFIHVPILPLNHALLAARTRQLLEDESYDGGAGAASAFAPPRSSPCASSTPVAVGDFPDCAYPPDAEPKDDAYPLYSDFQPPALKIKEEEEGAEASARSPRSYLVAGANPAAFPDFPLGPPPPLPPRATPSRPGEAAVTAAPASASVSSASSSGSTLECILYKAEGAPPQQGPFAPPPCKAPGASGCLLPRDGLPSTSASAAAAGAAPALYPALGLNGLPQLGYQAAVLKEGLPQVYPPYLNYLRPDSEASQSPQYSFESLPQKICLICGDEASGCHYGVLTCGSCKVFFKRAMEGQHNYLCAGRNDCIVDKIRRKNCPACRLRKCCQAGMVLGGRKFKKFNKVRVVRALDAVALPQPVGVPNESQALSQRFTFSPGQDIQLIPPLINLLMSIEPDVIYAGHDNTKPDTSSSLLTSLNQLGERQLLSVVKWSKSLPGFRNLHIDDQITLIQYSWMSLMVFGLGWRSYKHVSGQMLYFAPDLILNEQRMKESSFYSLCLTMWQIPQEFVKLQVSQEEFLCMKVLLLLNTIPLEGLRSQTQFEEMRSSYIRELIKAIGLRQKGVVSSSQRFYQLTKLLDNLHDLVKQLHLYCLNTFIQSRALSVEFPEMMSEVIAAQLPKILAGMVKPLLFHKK
# Method in brief: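 Seed PR-UAS-bla HEK 293T cells (2% charcoal-stripped FBS), incubate 6 hr at 37C; add compounds in DMSO, 16 hr at 37C; add LiveBLAzer B/G substrate, 2 hr RT; read fluorescence intensity.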
# [6] = biological target: Progesterone receptor (Homo sapiens) (UniProt P06401); assay: qHTS assay to identify small molecule antagonists of the progesterone receptor (PR) signaling pathway (AID 1346795; active = well fitted inhibition curve with a large enough effect in the signal ratio in the repeat runs, not every such curve was filed as active; the % refers to the signal ratio; note: potency is the fitted concentration of half-maximal effect)
# Method in brief: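 Screening used a GripTite HEK293T line with PR-responsive UAS-beta-lactamase. Cells were challenged with compound in the presence of 1 nM R5020 final for 16 hr at 37C; B/G FRET substrate, 2 hr room temperature, fluorescence.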
# [7] = qHTS assay to identify small molecule antagonists of the progesterone receptor (PR) signaling pathway - cell viability counter screen (AID 1346798; active = well fitted curve in the direction sought with a large enough effect in the repeat runs; an effect the other way counts as inactive or inconclusive; note: nearly all actives have a fitted effect of over 50% in size; note: potency is the fitted concentration of half-maximal effect)
# Method in brief: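 Measures cytotoxicity in parallel with the PR antagonist reporter read: HEK293T PR-UAS-bla cells get compound and R5020 for 16 hr, and remaining viable cells are quantified by CellTiter-Glo luminescence.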
# [8] = qHTS assay to identify small molecule agonists of the progesterone receptor (PR) signaling pathway - cell viability counter screen (AID 1346799); note: nearly all actives have a fitted effect of over 45% in size
# Method in brief: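 Using the same plates as the PR reporter screen, HEK293T PR-UAS-bla cells received compounds for 16 hr at 37C and were then lysed with CellTiter-Glo; luminescence was read 30 min later at room temperature.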
# [9] = qHTS assay to identify small molecule agonists of the TGF-beta/Smad signaling pathway - cell viability counter screen (AID 1346829; active = well fitted curve in the direction sought with a large enough effect in the repeat runs; an effect the other way counts as inactive or inconclusive; note: top concentration of the series differs between compounds; nearly all actives have a fitted effect of over 45% in size)
# Method in brief: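 Compound-treated SBE-bla HEK 293T cells (5 hr, 37 C) were assessed for viability with CellTiter-Glo in parallel with the reporter read.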
# [10] = qHTS assay to identify small molecule agonists of the TGF-beta/Smad signaling pathway (AID 1346859; active = well fitted activation curve with a large enough effect in the signal ratio in the repeat runs, not every such curve was filed as active; the % refers to the signal ratio; note: series mostly up to about 77 µM)
# Method in brief: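 Beta-lactamase reporter activity downstream of Smad binding elements was measured in stably transfected HEK 293T cells; compounds were incubated for 5 hr, substrate for 2 hr at room temperature.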
# [11] = biological target: Thyrotropin-releasing hormone receptor (Homo sapiens) (UniProt P34981); assay: qHTS assay to identify small molecule antagonists of the thyrotropin-releasing hormone receptor (TRHR) signaling pathway (AID 1346877; active = well fitted inhibition curve with a large enough effect in the repeat runs, not every such curve was filed as active; note: potency is the fitted concentration of half-maximal effect)
# Chain of Thyrotropin-releasing hormone receptor (Homo sapiens) (P34981 whole entry, looked up): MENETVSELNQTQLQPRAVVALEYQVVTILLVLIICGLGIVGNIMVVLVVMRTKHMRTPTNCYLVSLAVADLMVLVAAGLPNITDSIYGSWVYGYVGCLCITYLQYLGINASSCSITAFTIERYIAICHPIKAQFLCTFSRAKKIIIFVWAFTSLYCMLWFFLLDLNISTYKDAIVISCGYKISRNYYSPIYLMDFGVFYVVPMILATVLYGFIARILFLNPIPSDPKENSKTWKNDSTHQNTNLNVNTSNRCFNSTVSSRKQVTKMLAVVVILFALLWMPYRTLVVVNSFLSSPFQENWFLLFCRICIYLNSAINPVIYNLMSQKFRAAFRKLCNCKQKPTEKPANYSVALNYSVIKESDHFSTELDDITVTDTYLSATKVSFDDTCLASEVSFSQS
# Method in brief: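 TRHR-expressing HEK293 cells loaded with calcium dye for 2 h at 37 C; compounds pre-incubated 5 min at room temperature before TRH challenge at 1 nM final. Intracellular calcium fluorescence read kinetically for 3 min; 15 concentrations in triplicate.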
# [12] = biological target: Thyrotropin-releasing hormone receptor (Homo sapiens) (UniProt P34981); assay: qHTS assay to identify small molecule agonists of the thyrotropin-releasing hormone receptor (TRHR) signaling pathway (AID 1346891); note: series mostly up to about 58 µM
# Method in brief: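 Overnight-plated (18 h, 37 °C, 5% CO2) TRHR-Hek293 cells; 2 h calcium dye at 37 °C; compound in DMSO; 3-min kinetic fluorescence read.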
# [13] = qHTS assay to identify small molecule agonists of the estrogen receptor beta (ER-beta) signaling pathway - cell viability counter screen (AID 1259380; active = well fitted curve in the direction sought with a large enough effect in the repeat runs; an effect the other way counts as inactive or inconclusive; note: nearly all actives have a fitted effect of over 30% in size; note: potency is the fitted concentration of half-maximal effect)
# Method in brief: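 ER-beta-UAS-bla HEK293T cells in medium with 2% charcoal-stripped FBS, pre-incubated 6 hr, then treated 16 hr at 37C. Cytotoxicity read in the same wells by CellTiter-Glo luminescence after 30 min at room temperature.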
# [14] = qHTS assay to identify small molecule antagonists of the estrogen receptor beta (ER-beta) signaling pathway - cell viability counter screen (AID 1259382; active = well fitted curve in the direction sought with a large enough effect in the repeat runs; an effect the other way counts as inactive or inconclusive; note: nearly all actives have a fitted effect of over 55% in size; note: potency is the fitted concentration of half-maximal effect)
# Method in brief: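 ER-beta-UAS-bla HEK293T cells in 2% charcoal-stripped FBS medium, treated with compound plus 1 nM 17-beta-estradiol for 16 h at 37C. Viability read by CellTiter-Glo luminescence after 30 min at room temperature in the same wells.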
# [15] = biological target: Thyrotropin receptor (Homo sapiens) (UniProt P16473); assay: qHTS assay to identify small molecule antagonists of the thyroid stimulating hormone receptor (TSHR) signaling pathway (AID 1259385); note: nearly all actives have a fitted effect of over 20% in size
# Chain of Thyrotropin receptor (Homo sapiens) (P16473 whole entry, looked up): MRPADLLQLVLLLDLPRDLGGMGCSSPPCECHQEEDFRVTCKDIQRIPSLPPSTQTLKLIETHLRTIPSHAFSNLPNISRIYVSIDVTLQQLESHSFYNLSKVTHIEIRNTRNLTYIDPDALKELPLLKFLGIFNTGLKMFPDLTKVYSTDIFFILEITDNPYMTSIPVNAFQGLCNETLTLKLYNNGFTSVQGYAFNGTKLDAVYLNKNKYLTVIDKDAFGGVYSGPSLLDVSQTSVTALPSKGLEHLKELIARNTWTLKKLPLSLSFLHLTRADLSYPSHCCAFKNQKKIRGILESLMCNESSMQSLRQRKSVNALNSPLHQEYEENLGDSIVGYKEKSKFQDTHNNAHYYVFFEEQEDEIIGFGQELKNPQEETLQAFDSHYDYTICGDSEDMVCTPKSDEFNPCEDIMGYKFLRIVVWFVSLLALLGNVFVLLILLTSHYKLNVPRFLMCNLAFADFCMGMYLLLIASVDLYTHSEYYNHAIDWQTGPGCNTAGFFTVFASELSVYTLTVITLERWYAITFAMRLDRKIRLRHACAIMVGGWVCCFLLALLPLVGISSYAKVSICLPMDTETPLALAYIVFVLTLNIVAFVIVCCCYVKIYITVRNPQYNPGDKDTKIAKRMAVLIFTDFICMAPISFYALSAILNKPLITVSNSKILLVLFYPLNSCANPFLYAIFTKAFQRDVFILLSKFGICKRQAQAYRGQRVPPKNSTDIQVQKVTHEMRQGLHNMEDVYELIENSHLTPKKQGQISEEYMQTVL
# Method in brief: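 TSHR-HEK293 cells (800/well) plated 18 h, then compounds with Ro20-1724 and TSH at 1.5 ng/mL final, 30 min at room temperature. cAMP quantified by HTRF (cAMP-d2/anti-cAMP-cryptate, 1 h); 15 concentrations in triplicate.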
# [16] = qHTS assay to identify small molecule agonists of the estrogen receptor alpha (ER-alpha) signaling pathway in the presence of an antagonist - cell viability counter screen (AID 1259386; active = well fitted curve in the direction sought with a large enough effect in the repeat runs; an effect the other way counts as inactive or inconclusive;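 note: cells exposed to compounds for 22 h at 37 °C before the viability read; nearly all actives have a fitted effect of over 30% in size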; note: potency is the fitted concentration of half-maximal effect)
# Method in brief: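 Cell viability in VM7Luc4E2 cells (endogenous full-length ER-alpha) measured by CellTiter-Fluor fluorescence in the same wells as the luciferase screen. Cells pre-cultured 5 days in charcoal-stripped serum, then treated 22 h with compounds at 15 concentrations plus 10.0nM ICI-182,780.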
# [17] = qHTS assay to identify small molecule antagonists of the TGF-beta/Smad signaling pathway - cell viability counter screen (AID 1346824; active = well fitted curve in the direction sought with a large enough effect in the repeat runs; an effect the other way counts as inactive or inconclusive; note: nearly all actives have a fitted effect of over 50% in size)
# Method in brief: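 SBE-bla HEK 293T cells, incubated overnight, then compound plus 0.25 ng/mL TGF-beta1 (stock added) for 5 hr at 37 C. Viability was read in the same wells by CellTiter-Glo luminescence after 30 min at room temperature.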
# [18] = qHTS assay to identify small molecule agonists or antagonists of the thyroid stimulating hormone receptor (TSHR) signaling pathway - wild type cell line counter screen (AID 1259384)
# Method in brief: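 Wild-type Hek293 cells, 800/well, 18 h at 37C, then compound with Ro20-1724 for 30 min RT. cAMP by HTRF (cAMP-d2/anti-cAMP cryptate), 1 h RT, fluorescence read. 15 concentrations, triplicates.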
# [19] = biological target: Androgen receptor (Homo sapiens) (UniProt P10275); assay: qHTS assay to identify small molecule agonists of the androgen receptor (AR) signaling pathway in the presence of an antagonist (AID 1259381); note: nearly all actives have a fitted effect of over 15% in size
# Chain of Androgen receptor (Homo sapiens) (P10275 whole entry, looked up): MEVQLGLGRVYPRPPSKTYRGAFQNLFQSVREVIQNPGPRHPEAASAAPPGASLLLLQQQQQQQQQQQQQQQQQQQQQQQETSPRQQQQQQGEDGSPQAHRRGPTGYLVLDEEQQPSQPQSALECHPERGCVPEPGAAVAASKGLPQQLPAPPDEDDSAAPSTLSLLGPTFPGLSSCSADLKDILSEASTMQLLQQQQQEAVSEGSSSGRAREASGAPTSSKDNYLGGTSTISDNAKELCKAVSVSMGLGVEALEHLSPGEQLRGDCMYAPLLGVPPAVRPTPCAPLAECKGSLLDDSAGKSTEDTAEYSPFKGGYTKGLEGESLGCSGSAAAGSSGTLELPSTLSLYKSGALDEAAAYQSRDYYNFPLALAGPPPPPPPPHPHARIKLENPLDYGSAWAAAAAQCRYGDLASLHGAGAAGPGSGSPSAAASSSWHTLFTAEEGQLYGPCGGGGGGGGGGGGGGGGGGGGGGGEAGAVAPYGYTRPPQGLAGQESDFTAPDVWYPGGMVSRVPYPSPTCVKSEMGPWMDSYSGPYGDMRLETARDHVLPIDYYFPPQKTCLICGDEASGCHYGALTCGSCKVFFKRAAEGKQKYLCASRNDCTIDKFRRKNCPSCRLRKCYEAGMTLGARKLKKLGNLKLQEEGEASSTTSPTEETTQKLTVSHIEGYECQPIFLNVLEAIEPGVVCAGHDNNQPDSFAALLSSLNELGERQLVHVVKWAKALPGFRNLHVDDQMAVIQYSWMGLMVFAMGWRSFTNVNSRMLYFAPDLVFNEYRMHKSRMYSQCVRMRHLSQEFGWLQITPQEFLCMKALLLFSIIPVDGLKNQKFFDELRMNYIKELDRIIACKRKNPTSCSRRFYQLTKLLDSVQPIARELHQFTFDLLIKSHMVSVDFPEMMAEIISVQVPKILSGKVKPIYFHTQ
# Method in brief: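 MDA-kb2 cells carrying MMTV-luciferase (AR/GR responsive), 3,000 cells/well, co-treated with 3.0 uM nilutamide final. Compounds at 15 concentrations, 16 hr at 37C without CO2. Luciferase luminescence read after 30 min with ONE-Glo.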
Compound,Potency [1],Potency [2],Potency [3],Potency [4],Potency [5],Potency [6],Potency [7],Potency [8],Potency [9],Potency [10],Potency [11],outcome [12],Potency [13],Potency [14],Potency [15],Potency [16],Potency [17],outcome [18],outcome [19]
CC(CCc1ccccc1)NCC(O)c1ccc(O)c(C(N)=O)c1 (configuration not stated),30.6 µM (active),inactive,inactive,inactive,inactive,inactive,inactive,inactive,inactive,inactive,inactive,inactive,,,,,,,
Sc1nc2ccccc2s1,54.5 µM (active),inactive,inactive,,,inactive,inactive,,inactive,inactive,inactive,inactive,inactive,inactive,inactive,inactive,inactive,,
CC(C)CCCCCOC(=O)CCS,inactive,,inactive,inactive,inactive,inactive,inactive,,inactive,inactive,inactive,inactive,inactive,inactive,inactive,inactive,,inactive,
CCCC(=O)OCOC(=O)C1=C(C)NC(C)=C(C(=O)OC)C1c1cccc(Cl)c1Cl (configuration not stated),inactive,,inactive,inactive,inactive,,inactive,inactive,inactive,inactive,,,inactive,inactive,inactive,inactive,inactive,inactive,inactive
CCN(CC)c1ccc2c(-c3ccc(S(=O)(=O)O)cc3S(=O)(=O)[O-])c3ccc(=[N+](CC)CC)cc-3oc2c1,inactive,inactive,12.6 µM (active),inactive,inactive,inactive,inactive,,,inactive,inactive,inactive,,inactive,,,inactive,,inactive
O=C1c2ccccc2C(=O)N1SC1CCCCC1,15.3 µM (active),inactive,inactive,inactive,inactive,inactive,inactive,inactive,inactive,inactive,30.1 µM (active) and inactive,inactive,54.5 µM (active),,inactive,inactive,inactive,inactive,
COc1ccc2c(c1)c(CC(=O)OC/C=C(\C)CC/C=C(\C)CCC=C(C)C)c(C)n2C(=O)c1ccc(Cl)cc1,inactive,,inactive,inactive,,,inactive,inactive,inactive,inactive,inactive,inactive,inactive,inactive,inactive,inactive,,inactive,
CCCCCC(C)OC(=O)COc1ccc(Cl)c2cccnc12 (configuration not stated),54.5 µM (active),,inactive,inactive,inactive,54.5 µM (active),inactive,inactive,inactive,inactive,inactive,inactive,54.5 µM (active),inactive,inactive,inactive,inactive,inactive,
Cc1c2ccccc2c(C)c2c1ccc1ccccc12,10.9 µM (active),,53.9 µM (active) and 61.1 µM (active),,,,27 µM (active) and 30.6 µM (active),,,,inactive,inactive,30.3 µM (active) and 27.3 µM (active),24.3 µM (active),inactive,inactive,,inactive,inactive
Cl[Si](Cl)(c1ccccc1)c1ccccc1,inactive,,inactive,inactive,inactive,,inactive,inactive,inactive,inactive,inactive,inactive,inactive,inactive,inactive,,,inactive,
Cc1nc(-c2ccc(Cl)cc2)oc1COC(C)(C)C(=O)O,inactive,inactive,inactive,,inactive,inactive,inactive,,inactive,inactive,inactive,inactive,,inactive,inactive,inactive,inactive,inactive,
C#Cc1ccc(-c2ccccc2F)cc1,inactive,,inactive,inactive,inactive,inactive,inactive,inactive,inactive,inactive,inactive,inactive,inactive,inactive,inactive,inactive,inactive,inactive,
COc1cccc2c1C(=O)c1c(O)c3c(c(O)c1C2=O)C[C@@](O)(C(C)=O)C[C@@H]3O[C@H]1C[C@H](N)[C@H](O)[C@H](C)O1,0.0194 µM (active),4.22 µM (active),30.8 µM (active) and 11.9 µM (active),,,,inactive,inactive,inactive,,inactive,inactive,77.4 µM (active) and inactive,inactive,,27.5 µM (active) and 21.1 µM (active),inactive,,
C#CC1(O)CC[C@H]2[C@@H]3CCC4=CCCC[C@@H]4[C@H]3CC[C@@]21C (some centres not stated),48.6 µM (active) and inactive,,inactive,611 nM (active) and 473 nM (active),0.486 µM (active),,,,,inactive,inactive,inactive,61.1 µM (active) and 29.8 µM (active),61.1 µM (active) and 26.6 µM (active),inactive,,inactive,inactive,
CC(C)=CCNc1ncnc2c1ncn2[C@@H]1O[C@H](CO)[C@@H](O)[C@H]1O,2.98 µM (active),,inactive,inactive,,inactive,inactive,,,inactive,inactive,inactive,13.3 µM (active),11.9 µM (active),inactive,inactive,,inactive,inactive

# — PubChem BioAssay (Tox21)
